An excerpt weighted towards active compounds, which were near 3% of everything screened.
PLK1 PBD block = blocks phosphopeptide binding to human PLK1 polo-box domain | P53350 | Plk1 PBD binding of FITC phosphopeptide, fluorescence polarization | 360,000 tested, 2.8% active | AID 720504 | Potency, µM, for the others: max response, negative = inhibition, usual class: inhibitors; also: series mostly up to about 57 µM; % is scaled to controls: 0 for no effect and ±100 for the full control effect; nearly all actives have a fitted effect of over 65% in size
Target sequence (P53350 whole entry, looked up, the tested form may be a part): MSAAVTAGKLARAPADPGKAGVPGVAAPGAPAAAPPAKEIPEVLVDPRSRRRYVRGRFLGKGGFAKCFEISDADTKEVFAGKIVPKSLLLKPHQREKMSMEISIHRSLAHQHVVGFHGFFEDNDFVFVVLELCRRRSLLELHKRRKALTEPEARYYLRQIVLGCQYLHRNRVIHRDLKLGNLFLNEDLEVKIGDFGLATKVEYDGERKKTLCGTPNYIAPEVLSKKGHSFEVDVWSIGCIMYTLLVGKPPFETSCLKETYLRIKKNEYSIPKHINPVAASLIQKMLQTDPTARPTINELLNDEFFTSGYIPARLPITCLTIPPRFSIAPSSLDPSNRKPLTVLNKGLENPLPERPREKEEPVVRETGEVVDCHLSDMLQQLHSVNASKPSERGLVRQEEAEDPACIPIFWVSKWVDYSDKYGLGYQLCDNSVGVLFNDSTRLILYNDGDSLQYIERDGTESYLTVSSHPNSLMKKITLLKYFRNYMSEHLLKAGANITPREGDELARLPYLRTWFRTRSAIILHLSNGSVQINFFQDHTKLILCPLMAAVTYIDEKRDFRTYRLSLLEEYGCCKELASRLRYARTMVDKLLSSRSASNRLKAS
USP1-UAF1 inh = USP1/UAF1 (human) deubiquitinase inhibition; O94782; recombinant USP1/UAF1, Ub-Rhodamine cleavage fluorescence; Potency, µM (top dose mostly 57.1 µM), inactives show at the highest dose activity change, negative = inhibition, usual class: inhibitors; 390,000 tested, 0.23% active; AID 743255; also: % is scaled to controls: 0 for no effect and ±100 for the full control effect; nearly all actives have a fitted effect of over 60% in size
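USP1/UAF1 complex (1 nM) preincubated 15 min at room temperature with compound, then Ub-Rho substrate (150 nM final) added. Kinetic fluorescence at 480/540 nm over 6 reads at 60 s intervals; 50 mM HEPES pH 7.8, 0.5 mM EDTA, 0.1 mg/ml BSA, 1 mM TCEP, 0.01% Tween-20.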
KAT2A inh = blocks human GCN5L2 histone acetyltransferase; 390,000 tested, 0.21% active; GCN5L2 HAT assay, ThioGlo1 CoA-SH fluorescence; Potency, µM (titrated, usually from 58.9 µM), for the others: top-dose activity change, negative = inhibition, hits mostly inhibitors; also: % is scaled to controls: 0 for no effect and ±100 for the full control effect
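GCN5L2 (20nM final) in 50mM HEPES, 0.1mM EDTA pH 7.5, 0.01% Tween-20 was preincubated 15 min at room temperature with compound, then given ThioGlo1 (50uM), H3(1-25) peptide (75uM) and acetyl-CoA (70uM); CoA-thiol fluorescence (Ex340/Em540) was read at 0 and 20 min.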
VDR inh = inhibitors of human vitamin D receptor | VDR-SRC2-3 peptide fluorescence polarization, 2 h | 400,000 tested, 0.93% active | AID 504847 | Potency, µM, for inactives: max response, negative = inhibition, hits mostly inhibitors; also: % is scaled to controls: 0 for no effect and ±100 for the full control effect
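Inhibition of the VDR/SRC2-3 peptide interaction is quantified by fluorescence polarization. Compounds (23 nl, pintool) incubate with the reagents for 2 hours at ambient room temperature.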
TSG101-PTAP inh = blocks PTAP/TSG101 interaction to inhibit HIV-1 budding. Q99816. Fluorescence polarization, FITC-PTAP peptide / Tsg101 binding. Potency, µM (top dose mostly 115 µM), without a hit: at the highest dose activity change, negative = inhibition, actives largely listed as inhibitors. 340,000 tested, under 10 active. AID 493005; active = well fitted inhibition curve with a large enough effect in the main read-out, with a control signal flat, not every such curve was filed as active; inconclusive = small, poorly fitted or top-dose-only effect, or effect the other way, or a change in a side signal; inactive = no such curve, though single readings can be large or run the other way; also: % of control where 0% means no effect
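Tsg101 binding domain (10 uM final) was mixed with compound and a FITC-labeled PTAP peptide (50 nM final) in HEPES pH 7.5 buffer with NaCl, Tween 20, EDTA and TCEP; fluorescence polarization was read after 20 min at r.t.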
Starred values were filed as active, the others as inactive; ? = inconclusive; . = not tested or not shown; [ ] = remark or other dose. Unless noted, calls follow the shape of the dose curve; as a rule, active = well fitted curve in the direction sought with a large enough effect; inconclusive = small, poorly fitted or top-dose-only effect, or another doubt; inactive = no such curve, though single readings can be large; an effect the other way counts as inactive or inconclusive. Potency is read from the fitted curve at half-maximal effect.

SMILES	PLK1 PBD block	USP1-UAF1 inh	KAT2A inh	VDR inh	TSG101-PTAP inh
CC(C(Sc1ccccc1N)c1ccccc1)[N+](=O)[O-] (stereo unspecified)	1.89µM*	-19.3%	-18.9%	17.8µM*	-0.4%
COc1ccc(Cc2c(-c3ccco3)nc3c(C)cc(Br)cn23)c(C)c1	-8.5%	.	.	.	.
Cn1ncc(C#N)c1NC(=O)C1CC(c2ccccc2Cl)=NO1 (stereo unspecified)	29.9µM*	-11.5%	-23.8%	-22.1%	1.0%
CCOC(=O)c1ccc(NC(=O)CSc2ccc(-c3sc(C)nc3C)nn2)cc1	.	-1.5%	1.5%	2.3%	.
O=S(=O)(NCCc1csc2nc(-c3ccc(F)cc3)nn12)c1ccc2c(c1)OCCO2	.	-14.9%	-0.2%	16.2%	.
COc1ccc(NC(=O)c2sc3nc(C)c(C(=O)Nc4ccc(C)cc4C)c(-c4cccs4)c3c2N)cc1	.	?	-5.0%	-1.9%	.
Cc1ccc(-n2c(C)cc(/C=C3\NC(=O)NC3=O)c2C)c(C)c1	21.2µM*	-19.1%	-13.6%	?	1.3%
CC(=O)c1ccc(N2CCN(C(=O)Cn3cnc(S(=O)(=O)N4CCCCC4)c3)CC2)cc1	26.7µM*	-21.4%	?	-19.0%	-1.5%
CC(=O)c1ccc(OCC(O)COc2ccc(C(C)=O)cc2)cc1	-1.0%	-18.9%	-8.7%	7.5%	-8.2%
COc1ccc(CC2(CO)CCN(S(=O)(=O)c3sccc3C)CC2)cc1	-3.4%	-18.4%	-8.1%	-11.0%	38.3%
Cc1ccc(S(=O)(=O)c2cc3c(=O)n4ccccc4nc3n(Cc3ccco3)c2=N)cc1C	-11.9%	19.8%	15.8µM*	4.3%	-12.5%
COc1cc(NC(C)CCCNC(C)C)c2ncccc2c1OC (stereo unspecified)	-19.3%	?	.	?	-9.7%
Fc1ccc(-c2nc(Nc3ccc(F)c(Cl)c3)nc3c2COc2ccccc2-3)cc1	.	-2.6%	-11.4%	-5.6%	.
CCN(C(=O)C(C)N1C(=O)/C(=C/c2ccco2)SC1=S)C1CCS(=O)(=O)C1 (stereo unspecified)	18.9µM*	?	0.1%	4.0%	-2.6%
CCOc1ccc2c(c1)C(NC(C)=O)C(=O)N2CCN1CCOCC1 (stereo unspecified)	21.2µM*	-18.7%	9.9%	79.4µM*	-4.5%
COc1cccc(CNC(=O)c2ccc(NC(=O)C3=CSCCO3)cc2)c1	-14.8%	4.0%	-18.3%	7.2%	-2.7%
N#CC(C#N)=C1C=CC=CN1/C(=C\c1ccco1)C(=O)c1ccc(Cl)cc1	11.9µM*	-10.1%	38.6%	8.91µM*	-10.0%
O=C(c1ccc(F)cc1)C(CN1CCOCC1)c1ccccc1 (stereo unspecified)	-14.0%	-9.1%	-4.1%	50.1µM*	-3.0%
NS(=O)(=O)c1ccc(NC(=S)N2CCN(Cc3ccc4c(c3)OCO4)CC2)cc1	11.9µM*	-6.9%	-10.3%	-1.2%	-1.3%
Cc1cc(C(=O)OCC(=O)Nc2c(F)cccc2F)c(C)n1-c1ccccc1	21.2µM*	-12.3%	-4.6%	?	-0.1%
CCOc1ccc(N2C(=O)CC(Sc3nc4ccc(OCC)cc4s3)C2=O)cc1 (stereo unspecified)	-6.6%	-19.4%	.	7.3%	-4.1%
O=C(NCc1ccco1)c1sc(=S)n2c1[nH]c(=O)c1ccccc12	26.7µM*	-24.5%	-16.6%	?	-11.4%
CC(C)Cc1cc(C(=O)Nc2sc3c(c2C#N)CCCC3)no1	?	-20.6%	-7.9%	-21.8%	1.2%
N#Cc1c(NC(=O)c2ccccc2Cl)n(Cc2ccccc2)c2nc3ccccc3nc12	15µM*	25.1µM*	?	?	0.1%
Cc1cnc(C(=O)Nc2ccc(C)c(S(=O)(=O)N(C)C)c2)cn1	23.8µM*	-2.2%	45.8%	?	2.0%
SMILES	PLK1 PBD block	USP1-UAF1 inh	KAT2A inh	VDR inh	TSG101-PTAP inh
COc1cc(CCc2ccccc2)c(C(=O)O)c(O)c1CC=C(C)C	26.7µM*	-20.3%	.	-9.7%	-8.4%
COc1ccc(/C=C2\SC(=S)N(CCC(=O)Nc3ccc(C(=O)O)cc3)C2=O)cc1	-29.8%	-3.9%	?	-6.6%	-2.4%
CC(C)c1ccc(CNc2nnnn2C)cc1	-1.0%	-18.1%	0.2%	0.5%	-3.6%
COc1ccc(C(C(=O)Nc2ccc(C(C)C)cc2)N(C)C(=O)c2ccc(=O)[nH]c2)cc1 (stereo unspecified)	26.7µM*	1.1%	-3.3%	6.0%	-5.7%
C[C@@H]1CN([C@H](C)CO)C(=O)c2cc(Br)cnc2O[C@@H]1CN(C)C(=O)c1cccc(F)c1	-3.4%	-27.1%	.	.	.
COc1ccccc1NC(=O)CSc1nnc(CCC(=O)Nc2ccccc2F)n1C	-4.0%	2.6%	35.5µM*	-12.1%	-2.3%
CCCC(=O)NC(=S)Nc1ccccc1C(=O)OC	29.9µM*	-1.2%	-2.1%	-16.9%	2.2%
CCOc1ccc(-c2c(=O)n(OCC)c3ccccc3[n+]2[O-])cc1	?	-25.2%	-7.4%	-1.8%	-1.8%
O=C(CCN1CCC(c2ccccc2)C1)c1ccccc1 (stereo unspecified)	?	-16.0%	-5.5%	-12.2%	-2.2%
c1ccc(COc2ncnc3c2ncn3CCCNCCN2CCOCC2)cc1	-8.1%	?	.	5.2%	-5.5%
CC(=O)c1ccc(N2CCN(C(=O)c3ccco3)CC2)c(F)c1	18.9µM*	-15.1%	-3.6%	6.4%	-0.1%
Fc1ccc(NC(=S)NCCc2ccc(Cl)cc2)cc1	-16.3%	-1.3%	0.8%	-11.8%	2.0%
O=C(/C=C/c1ccc(Cl)cc1)Nc1ccc(N2CCOCC2)cc1	23.8µM*	-16.9%	-5.3%	?	-0.3%
NS(=O)(=O)c1ccc(NC(=O)NC2CCCCC2)cc1	0.5%	-13.7%	-3.2%	-0.8%	-3.6%
COc1ccc2cc(CNc3ccc(C)cc3)c(=O)n(CC(=O)Nc3cccc(Cl)c3C)c2c1	.	?	-1.8%	2.4%	.
O=C(CCN1CCc2ccccc2C1)c1ccc2c(c1)OCCO2	23.8µM*	-10.0%	-2.6%	?	0.0%
COc1ccccc1CCNC(=O)Cc1c(C)c2cc3c(C(C)(C)C)coc3c(C)c2oc1=O	.	-3.4%	-1.4%	12.5%	.
Cc1cc(C)nc(-n2nc(C)c3c2N(Cc2ccccc2)C(=O)CC3c2ccc(Cl)cc2)n1 (stereo unspecified)	.	5.3%	-0.1%	-3.0%	.
CCCn1c2ccccc2c2cnn(CC(=O)NCCc3ccc(C)cc3)c(=O)c21	.	-18.6%[11.4 µM]	-8.0%	8.1%	.
O=C(CCCC(=O)OCC(=O)c1cccs1)Nc1ccc(Oc2ccccc2)cc1	29.9µM*	-21.5%	-10.9%	-9.3%	-17.1%
Cc1ccc(N2CCN(C(=S)c3ccc(N(C)C)cc3)CC2)cc1	16.8µM*	-10.2%	-4.8%	?	-0.8%

High-throughput results from PubChem.
